Reference: PubChem BioAssay (Tox21)
Activity calls are given as the source filed them. A call without a number means that no potency is given here. The call rests on the fitted dose curve.

The compounds below were run against Muscarinic acetylcholine receptor M1 (Homo sapiens) (UniProt P11229) (assay: Cholinergic receptor muscarinic 1 (CHRM1) small molecule agonists, cell-based qHTS assay (AID 1963589; further: nearly all actives have a fitted effect of over 35% in size)). Conditions: CHRM1-CHO cells, agonist mode, calcium flux fluorescence; series mostly up to 76.8 µM; activation: at the top concentration.
From the text: National Center for Advancing Translational Sciences [NCATS]
Division of Preclinical Innovation [DPI]
U.S. Environmental Protection Agency [EPA]
National Institutes of Environmental Health Sciences [NIEHS]
National Toxicology Program [NTP]
U.S. Food and Drug Administration [FDA]
The CHRM1 is a muscarinic receptor. This receptor plays a crucial role in learning and memory processes and has long been identified as a promising therapeutic target for the improvement of cognitive decline in Alzheimer's disease (AD). The CHRM1-CHO cell line stably expressing human muscarinic acetylcholine receptor M1 (CHRM1) can be used for screening agonists and antagonists of interactions between CHRM1 and its ligands. The CHRM1-CHO Calcium Flux Assay is a homogeneous fluorescence-based assay for detecting the intracellular calcium level using FDSS kinetic plate reader system.
CHRM1-CHO cells were dispensed at 1000 cells/3uL/well in 1536-well black-clear bottom plates using a Multidrop Dispenser. After the assay plates were incubated at a 37 C/5% CO2 incubator for 18 h, 3 uL of Dye Loading Buffer was transferred to the assay plate by a Flying Reagent Dispenser. The assay plates were incubated at 37 C for 1h. For agonist mode, 23 nL of compounds dissolved in DMSO, positive controls or DMSO only was transferred to the assay plate by a pin tool. […] Each test compound was measured at 15 concentrations in three independent runs.

Chain of Muscarinic acetylcholine receptor M1 (Homo sapiens) (P11229 whole entry, looked up): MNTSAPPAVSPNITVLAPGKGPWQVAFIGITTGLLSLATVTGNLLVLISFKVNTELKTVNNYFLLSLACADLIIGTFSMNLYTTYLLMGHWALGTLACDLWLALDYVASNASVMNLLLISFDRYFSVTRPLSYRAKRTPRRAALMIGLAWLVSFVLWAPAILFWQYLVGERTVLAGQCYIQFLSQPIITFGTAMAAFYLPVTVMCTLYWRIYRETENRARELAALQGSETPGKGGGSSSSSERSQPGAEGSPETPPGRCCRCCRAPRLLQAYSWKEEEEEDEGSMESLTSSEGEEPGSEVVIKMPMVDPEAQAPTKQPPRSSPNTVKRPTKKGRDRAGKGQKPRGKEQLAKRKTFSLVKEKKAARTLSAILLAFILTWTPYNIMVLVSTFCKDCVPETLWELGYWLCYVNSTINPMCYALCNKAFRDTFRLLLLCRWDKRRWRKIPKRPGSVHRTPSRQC

Q: For CCOc1cc(C=O)ccc1O, which Potency is on record?
A: inactive

Q: For O=C(O)C(F)(F)C(F)(F)C(F)(F)C(F)(F)C(F)(F)C(F)(F)F, which “activation” value is on record?
A: -0.0108% (inactive)

Q: N#CN=C(N)N was tested. Which Potency did it give?
A: inactive

Q: How did the “activation” value turn out when C1CCC2CCCCC2C1 (stereo not given) was run?
A: 0.169% (inactive)

Q: With O=C/C(Cl)=C(/Cl)C(=O)O as the compound, how does the Potency read?
A: inactive

Q: Which “activation” value does the source give for O=S(=O)(c1ccccc1)c1ccccc1 here?
A: -1.43% (inactive)

Q: For CCOP(=S)(OCC)Oc1cnc2ccccc2n1, which Potency is on record?
A: inactive

Q: Which “activation” value does the source give for CC(C(=O)c1ccccc1)N(C)C (stereo not given) here?
A: -0.218% [at 35.3 µM] (inactive)

Q: With Cc1cc(Cl)ccc1O as the compound, how does the Potency read?
A: inactive

Q: CN(C)c1ccc(N=O)cc1 was tested. Which Potency did it give?
A: inactive

Q: For C=CCN(CC=C)C(=O)C(Cl)Cl, which Potency is on record?
A: inactive

Q: How did the “activation” value turn out when OCCSSCCO was run?
A: 0.172% (inactive)

Q: With O=Cc1cccc(Oc2ccccc2)c1 as the compound, how does the “activation” value read?
A: 1.6% (inactive)

Q: For CC(Cl)CCl (stereo not given), which “activation” value is on record?
A: -0.504% (inactive)

Q: How did the Potency turn out when c1ccc(C2CO2)cc1 (stereo not given) was run?
A: inactive

Q: With Nc1ccc(-c2ccc(N)cc2)cc1 as the compound, how does the Potency read?
A: inactive

Q: Which “activation” value does the source give for CN(CCO)CCO here?
A: 5.61% (inactive)

Q: For Cc1ccc([N+](=O)[O-])cc1, which “activation” value is on record?
A: -0.117% (inactive)

Q: CCOC(=O)C1OC1(C)c1ccccc1 (stereo not given) was tested. Which Potency did it give?
A: inactive

Q: For Cl/C=C/Cl, which Potency is on record?
A: inactive

Q: COS(=O)(=O)OC was tested. Which Potency did it give?
A: inactive

Q: Which Potency does the source give for O=P(Oc1ccccc1)(Oc1ccccc1)Oc1ccccc1 here?
A: inactive

Q: How did the “activation” value turn out when O=C(O)C(Cl)(Cl)Br was run?
A: 16.7% (inactive)

Q: O=C([O-])c1ccccn1.O=C([O-])c1ccccn1.O=C([O-])c1ccccn1.[Cr+3] was tested. Which “activation” value did it give?
A: -1.31% (inactive)

Q: With c1ccc2c(c1)-c1cccc3cccc-2c13 as the compound, how does the Potency read?
A: inactive

Q: Which Potency does the source give for C1=Cc2cccc3cccc1c23 here?
A: inactive

Q: Which “activation” value does the source give for Nc1ccccc1Cl here?
A: -0.0413% (inactive)

Q: Which Potency does the source give for CCOP(=O)(O)OCC (tested in a mixture with another compound) here?
A: inactive

Q: How did the “activation” value turn out when CCCCOC(=O)CCC(=O)OCCCC was run?
A: -0.627% (inactive)

Q: For Nc1ccc(Oc2ccc(N)cc2)cc1, which Potency is on record?
A: inactive

Q: Which Potency does the source give for CCSC(=O)N1CCCCCC1 here?
A: inactive

Q: CCC[CH2][Sn]([Cl])([Cl])[CH2]CCC was tested. Which Potency did it give?
A: inactive

Q: How did the “activation” value turn out when CCC(=O)OC1(c2ccccc2)CCN(C)CC1 was run?
A: -0.616% (inactive)

Q: Which Potency does the source give for O=C(O)c1nn(Cc2ccc(Cl)cc2Cl)c2ccccc12 here?
A: inactive

Q: For [P]#[In], which “activation” value is on record?
A: -0.173% (inactive)

Q: Which Potency does the source give for ClC(Cl)(Cl)Br here?
A: inactive

Q: How did the “activation” value turn out when O=NN1CCCCC1 was run?
A: -0.119% (inactive)

Q: For O=P(O)(O)CN(CP(=O)(O)O)CP(=O)(O)O, which Potency is on record?
A: inactive

Q: For COP(=S)(OC)Oc1ccc([N+](=O)[O-])cc1, which Potency is on record?
A: inactive

Q: CCCCOC(=O)COC(=O)c1ccccc1C(=O)OCCCC was tested. Which Potency did it give?
A: inactive
